The assay concerns the target Ubiquitin carboxyl-terminal hydrolase 2 (Homo sapiens) (UniProt O75604). Put plainly: Confirmation Assay for Inhibitors of Ubiquitin-specific Protease USP2a Using CHOP2 as the Reporter. Note: nearly all actives have a fitted effect of over 55% in size. The note with it: USP2 core, Ub-CHOP2 coupled reporter fluorescence; series mostly up to 38.3 µM. Put shortly:
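Ub-CHOP2 cleavage coupled to reporter activation was read by fluorescence after 60 min at RT, with 25 nM final Ub-CHOP2 and substrate. Enzyme (10 nM final USP2 core) first sat 30 min with compound; data were normalized to NEM and fitted to concentration-response curves.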

Results filed as inconclusive are left out. A call without a number means that no potency is given here. Active and inactive are the calls of the source. Calls come from the whole dose curve; as a rule, active = well fitted inhibition curve with a large enough effect; inconclusive = small, poorly fitted or top-dose-only effect, or effect the other way; inactive = flat fitted curve, though single readings scatter.
Potency is the fitted concentration of half-maximal effect.

Chain of Ubiquitin carboxyl-terminal hydrolase 2 (Homo sapiens) (O75604 whole entry, looked up): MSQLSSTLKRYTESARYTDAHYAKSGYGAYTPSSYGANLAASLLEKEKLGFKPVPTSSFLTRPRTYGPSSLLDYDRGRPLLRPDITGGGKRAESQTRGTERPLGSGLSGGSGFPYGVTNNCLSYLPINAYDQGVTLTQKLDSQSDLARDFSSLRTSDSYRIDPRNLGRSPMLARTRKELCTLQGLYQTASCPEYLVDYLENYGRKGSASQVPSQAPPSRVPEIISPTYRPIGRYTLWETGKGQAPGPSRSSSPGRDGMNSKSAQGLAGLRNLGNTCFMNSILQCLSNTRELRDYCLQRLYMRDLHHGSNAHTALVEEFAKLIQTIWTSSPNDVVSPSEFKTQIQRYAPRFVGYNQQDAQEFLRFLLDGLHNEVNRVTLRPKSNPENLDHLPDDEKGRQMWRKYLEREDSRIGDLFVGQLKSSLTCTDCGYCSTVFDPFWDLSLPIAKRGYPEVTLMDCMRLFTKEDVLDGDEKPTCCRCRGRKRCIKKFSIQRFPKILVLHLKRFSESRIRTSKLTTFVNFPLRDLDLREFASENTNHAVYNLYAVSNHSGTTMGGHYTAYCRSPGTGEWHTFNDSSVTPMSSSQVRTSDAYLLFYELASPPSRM

Consider `COC(=O)CSc1nc2c(c(-c3ccco3)c1C#N)CCCC2`, for which the Potency result is “inactive”.
Under `COCCN1Cc2cccc(C(=O)N3CCN(c4cc(C)ccc4C)CC3)c2C1=O` stands “inactive”.
As for `Cc1ccc(Nc2cc(C)nc(NCc3ccccc3)n2)cc1`, the Potency entry was “inactive”.
For the compound `COc1ccc(Cc2nnc(NC(=O)Cc3cccs3)s2)cc1`, the Potency is 11.7 µM (active).
Regarding `CCN(CC)S(=O)(=O)c1ccc(Cl)c(NC(=O)COC(=O)c2c(C)noc2C)c1`, the Potency result is “inactive”.
For `NS(=O)(=O)c1ccc(N=Nc2c(O)c(C(=O)O)cc3ccccc23)cc1`, the Potency is 13.1 µM (active).
As for `CCOc1ccc2[nH]c(=O)c(CN(Cc3cccs3)Cc3nnnn3C(C)(C)CC)cc2c1`, the Potency entry is “inactive”.
Consider `COc1ccc(OCC(=O)Nc2ccccc2OC)cc1`, for which the Potency entry is “inactive”.
Turning to `CCNC(=S)N/N=C/c1cn(Cc2ccc(F)cc2)c2ccccc12`, the Potency entry is “inactive”.
Under `Cc1ccc(C(=O)NCCCc2ccccc2)s1` stands “inactive”; under `COC(=O)c1[nH]c2ccccc2c1NC(=O)CN1CCCc2ccccc21`, “inactive”.
Regarding `CC1CCCCC1NC(=O)CSCC(=O)O` (centres undefined), the Potency entry is “inactive”.
With `C=CCNCCOCCOc1ccccc1-c1ccccc1`, the Potency entry was “inactive”.
As to `O=C(O)CC(C(=O)O)N1C(=O)/C(=C/C=C/c2ccco2)SC1=S` (centres undefined), the Potency is 4.14 µM (active).
Under `CCC(C)c1ccc(O)c(N)c1` (centres undefined) stands “inactive”; under `Cc1cc(C(=O)NCc2ccco2)on1`, “inactive”.
In the case of `C=CCn1c(NCc2cc(C)ccc2O)nc2ccccc21`, the Potency entry is “inactive”.
As to `O=C(COc1ccccc1)N1CCN(C(=O)Cc2ccccc2)CC1`, the Potency entry is “inactive”.
With `Oc1ccccc1/C=N/Nc1ncc(Br)cn1`, the Potency result is “inactive”.
For `CCCn1c(N2CCN(Cc3cccc(C)c3)CC2)nc2c1c(=O)[nH]c(=O)n2C`, the Potency result was “inactive”.
As for `OCCN(Cc1ccccc1)c1ncnc2sccc12`, the Potency result was “inactive”.
With `COC(=O)[C@@]12CCCCN1[C@H](c1ccc(-c3ccc(Cl)c(Cl)c3)cc1)[C@H]1C(=O)N(C)C(=O)[C@H]12`, the Potency result is “inactive”.
Turning to `CC1CCc2c(sc3nc(CN4CCOCC4)nc(NS(=O)(=O)c4cccc([N+](=O)[O-])c4)c23)C1` (centres undefined), the Potency entry was “inactive”.
For `O=C(C[n+]1cccc(C(=O)N/N=C/c2ccc(Br)cc2)c1)c1ccccc1`, the Potency entry is “inactive”.
As for `C(=N\N(c1ccccc1)c1ccccc1)/c1ccccn1`, the Potency result is “inactive”.
Under `CCOC(=O)c1ccc(NC(=O)C2=C(C)Nc3nc(CCCO)nn3C2c2cccc(C)c2)cc1` (centres undefined) stands “inactive”; under `O=C(O)/C=C/c1ccc(S(=O)(=O)Nc2ccccc2C(=O)Nc2ccc(F)cc2)cc1`, “inactive”.
Regarding `Cn1nnnc1Sc1ncnc2scc(-c3ccc4c(c3)OCO4)c12`, the Potency entry was “inactive”.
In the case of `C/C(=N/NC(=O)c1cc2ccccc2cc1O)C1C(=O)c2ccccc2C1=O`, the Potency was 5.85 µM (active).
`Cc1cccc(-c2nnc3n2N=C(c2ccc(Br)cc2)CS3)c1`: the Potency result was “inactive”.
On to `CC1CCN(c2ccc3c(c2)S(=O)(=O)c2cccc(C(=O)NC4CC4)c2C3=O)CC1`, for which the Potency result was “inactive”.
Turning to `O=C(NCCN1C(=O)CSC1=O)C1CC(=O)N(c2ccccc2)C1` (centres undefined), the Potency entry was “inactive”.
Regarding `CCOC(=O)c1c(C)[nH]c(C(=O)COC(=O)CSC)c1C`, the Potency result was “inactive”.
Consider `COC(=O)N/N=C\c1cc(Br)ccc1OCc1ccccc1`, for which the Potency entry is “inactive”.
Under `COc1ccc(S(=O)(=O)N2CCCC2C(=O)NCc2cccs2)cc1` (centres undefined) stands “inactive”; under `O=C(CSCc1cnn(-c2ccccc2)c1-n1cccc1)NCC1CCCO1` (centres undefined), “inactive”; under `CC(=O)Nc1ccc(NC(=O)[C@@H](NC(=O)c2cccc(C)c2)C(C)C)cc1`, “inactive”.
Under `Cc1c2c(=O)n(-c3nc4ccccc4s3)nc-2cc(O)n1Cc1ccccc1` stands “inactive”; under `CCN1C(=O)CSc2ccc(C(=O)NC3CCCCC3)cc21`, “inactive”; under `N#CNC(=Nc1cccc(F)c1)SCc1cccc(F)c1`, “inactive”.
Under `Nc1cc(=O)[nH]c(SCc2cccc(Cl)c2)n1` stands “inactive”.
As to `CCn1c(SCC(=O)NCCc2ccccc2)nnc1-c1cccs1`, the Potency result is “inactive”.
Regarding `C=CC[C@H](CC(=O)N[C@H](CO)Cc1ccccc1)C(=O)N[C@H](COC(=O)[C@@H](CC=C)CC(=O)OC(C)(C)C)Cc1c[nH]c2ccccc12`, the Potency result is “inactive”.
With `COC(=O)c1ccc(CSc2ncnc3ccccc23)o1`, the Potency entry was “inactive”.
In the case of `CC(C)CC(=O)Nc1cccc(-c2nc3ccccc3o2)c1`, the Potency result is “inactive”.
Under `COC(=O)c1[nH]c2cc(OC)ccc2c1N` stands “inactive”; under `CSCC[C@H](NC(=O)C1CCN(S(=O)(=O)c2ccc(C)cc2)CC1)C(=O)NCc1ccco1`, “inactive”; under `CN(C)C=Nc1ncc2c3ccccc3n(CCN(C)C)c2c1C#N`, “inactive”.
On to `COc1ccc(-n2c(SCC(=O)N3CCN(c4ccccc4)CC3)nc3c(c2=O)SCC3)cc1`, for which the Potency entry is “inactive”.
